For 32 molecules, growth results are on record in PubChem BioAssay (NCI).

Several values for one entry are separate records, joined by “and”; a condition that tells them apart may be missing. Equal values may be shown once. Compounds without any hit were thinned out: in the full panel of roughly 83,000, 20% have a hit.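 Growth was measured after 48 h exposure to one concentration of compound in 96-well plates. Values under 10 count as active.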 Activity calls are given as the source filed them. Where a SMILES comes first, the peptide text is derived from it. The star is where a group is joined. Trt = c1ccc(C(c2ccccc2)(c2ccccc2)*)cc1; Cbz = O=C(OCc1ccccc1)*

The first assay deals with KM12 colon. The assay is described as follows: NCI-60 one-dose screen, 48 h (100 = growth as untreated, 0 = no growth, -100 = all killed). The settings on record: 10 µM.
On to `O=C(Nc1c(Cl)cccc1Cl)Oc1cccc2cccnc12`, for which the growth is 47% (inactive). For the molecule `O=C(Nc1cccc(Br)c1)Oc1cccc2cccnc12`, the growth is 110% (inactive). Take `COc1ccc(-c2cscc2N)cc1`: the growth is 69.6% (inactive).

Consider `CN(C)C(=O)c1ccc(SC(=S)NCc2ccccc2)cc1`, for which the growth was 102% (inactive).

Take `O=C(O)c1c(Cl)c(Cl)c(Cl)c(Cl)c1-c1c2cc(I)c(=O)c(I)c-2oc2c(I)c(O)c(I)cc12`: the growth was 102% (inactive) and 99.9% (inactive) and 104% (inactive).

Still in this assay, the particulars now being: 10 µM unless noted.
Turning to `CCCCCCCCCCCCCCCCCCOP(=O)([O-])OC1CC[N+](C)(C)CC1`, the growth was -44.2% (active) and -95.1% (active). Same read-out and setting: then `Cn1c2ccccc2c2nnc(N/N=C/c3ccccn3)nc21`, with 23% (inactive); and `O=[N+]([O-])c1ccc2c(N=Nc3ccc4ccccc4c3O)c(O)cc(S(=O)(=O)O)c2c1`, with 95.6% (inactive).

As to `CCC(CCCN(CC)CCc1ccccc1)OC(=O)c1cc(OC)c(OC)c(OC)c1` (configuration not stated), the growth is 96.6% (inactive). Still for that read-out and setting: to `O=C1c2ccccc2C(=O)N1c1ccccc1` belongs 107% (inactive); to `COC(=O)C(CSC(c1ccccc1)(c1ccccc1)c1ccccc1)NC(=O)C(CC(N)=O)NC(=O)OCc1ccccc1` (stereo not drawn) (Cbz-Asn-Cys(Trt)-OMe; configuration not given here), 33% (inactive). Same read-out and setting: then `O=C(Nc1ccccc1)c1cc(Cl)ccc1O`, with 47% (inactive); and `CC1OC(OC2C(OC3CCC4(C)C(CCC5(C)C4CC=C4C6CC(C)(C)CCC6(CO)C(O)CC45C)C3(C)C)OC(C(=O)O)C(OC3OC(COC4OC(CO)C(O)C(O)C4O)C(O)C(O)C3O)C2O)C(O)C(O)C1O` (configuration not stated), with -70.9% (active); and `C[N+](C)=c1ccc2nc3c(cc(NCCCNc4cc5oc6cc(=[N+](C)C)ccc-6nc5c5ccccc45)c4ccccc43)oc-2c1`, with 17.5% (inactive). Turning to `CCC(CC)COC(=O)c1ccc(O)c(O)c1`, the growth is 61.3% (inactive).

As to `O=C(Nc1ccc(F)cc1)ON=C1CCCCC1`, the growth was 92.9% [100 µM] (inactive). The same measure, in the same setting: to `CC1=CC(O)C2CC1C2(C)C` (configuration not stated) belongs 101% (inactive) and 114% (inactive); to `CCN(CC)CCOc1ccc(-c2nc3cc(Cl)ccc3s2)cc1`, -99.2% (active). `CC(=O)ON=C1C=CC(=C(C#N)c2ccccc2)C=C1`: the growth is -48.2% (active). Same read-out and setting: then `O=C1c2ccccc2C(=O)c2sc(Nc3cccc(Cl)c3)nc21`, with 24.6% (inactive); and `Cc1ccnc(NC(c2ccccc2)c2ccc3cccnc3c2O)c1` (configuration not stated), with 32.8% (inactive). Consider `Oc1c(Br)cc(Cl)cc1C(c1cc(Cl)cc(Br)c1O)C(Cl)(Cl)Cl`, for which the growth is 13% (inactive).

Regarding `CC(=O)Nc1cccc2cc(O)ccc12`, the growth was 110% (inactive) and 90.7% (inactive) and 103% (inactive). Take `Cc1cc(N)c2ccccc2[n+]1CCCCCCCCCC[n+]1c(C)cc(N)c2ccccc21`: the growth was -48.4% (active) and 6.86% (active). On to `N#CSCc1ccc(Cl)c(CSC#N)c1`, for which the growth was 28.2% (inactive). Turning to `CNc1ccc(N)cc1`, the growth is 107% (inactive). Still for that read-out and setting: to `COc1cc(NS(C)(=O)=O)ccc1Nc1c2ccccc2nc2ccccc12` belongs 48.6% [2.5 µM] (inactive); to `O=C(O)c1ccc2c3c(ncnc13)-c1ccccc1C2=O`, 46.5% (inactive); to `CCC(=O)Sc1ccccc1C(=O)Nc1ccc(Cl)cc1`, 64.9% (inactive). On to `COc1ccc2nc3cc(Cl)ccc3c(NCCNc3c4ccc(Cl)cc4nc4ccc(OC)cc34)c2c1`, for which the growth was -71.8% (active).

`N[C@H](C(=O)O)[C@@H]1CC(Cl)=NO1`: the growth is 18.2% [20 µM] (inactive).

Take `CCOC(=O)c1c(C)[nH]c(CO)c1C`: the growth is 94.2% (inactive).

Staying with this assay, now noted: 100 µM.
Regarding `O=C(Nc1c(Cl)cccc1Cl)Oc1cccc2cccnc12`, the growth was 5.56% (active). As for `O=C(Nc1cccc(Br)c1)Oc1cccc2cccnc12`, the growth was 40.1% (inactive).

Regarding `COc1ccc(-c2cscc2N)cc1`, the growth is 21.1% (inactive). Turning to `CN(C)C(=O)c1ccc(SC(=S)NCc2ccccc2)cc1`, the growth was 25.5% (inactive). With `O=C(O)c1c(Cl)c(Cl)c(Cl)c(Cl)c1-c1c2cc(I)c(=O)c(I)c-2oc2c(I)c(O)c(I)cc12`, the growth is 67.9% (inactive).
